# Measured values taken from the supplement of paper PMC12494721.
# Structures can show the parent of a compound that is named as a salt.
# Key:
# Settings in all cases: incubation time: 27 h, anaerobic, 37 °C;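 for the amine columns active = adjusted P below 0.05 in both replicates with a change the same way and a mean fold change under 0.8 or over 1.25; inactive = the rest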
# [1] = system: Clostridium sporogenes DSM 1664; assay: growth (OD595) fold change vs plate DMSO controls (fold change (ratio)); higher = more growth
# In short: (§1)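 The reported measure is growth: the fold change against the median of DMSO controls on the plate. Absorbance at 595 nm from anaerobic 96-well mGAM cultures grown for 27 h at 37 °C was blank-subtracted, corrected for background with 20 µM compound solutions in water, and converted to OD with a calibration factor of 5. Fold changes above 1.5 appear as NA, and values are the mean of 2 biological replicates.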
# Escherichia coli IAI1 [2] = assay: as above
# In short: as §1
# [3] = system: Klebsiella aerogenes DSM 30053; assay: as above
# In short: as §1
# [4] = system: Ruminococcus gnavus DSM 108212; assay: as above
# In short: as §1
# [5] = system: Klebsiella aerogenes DSM 30053; assay: fold change of Histamine concentration vs plate DMSO controls (fold change (ratio)); higher = more amine produced, active = hit call of the paper (significant change in both replicates, either direction)
# In short: (§2)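 Each value is the fold change relative to DMSO-only wells on the same plate. Four gut bacterial strains were grown anaerobically in mGAM at 37 °C for 27 h in 80 µL wells, starting at OD 0.1 before a 1:1 dilution, with compounds at 20 µM final (sweeteners 50 µM). Whole cultures were extracted with cold acetonitrile/methanol containing 0.1% formic acid, centrifuged, and amines were quantified by LC–triple-quadrupole MS (dynamic MRM) against external calibration curves with within-batch drift correction. Values are means of 2 biological replicates.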
# [6] = system: Clostridium sporogenes DSM 1664; assay: fold change of Tryptamine concentration vs plate DMSO controls (fold change (ratio)); higher = more amine produced, active = hit call of the paper (significant change in both replicates, either direction)
# In short: as §2
# [7] = system: Ruminococcus gnavus DSM 108212; assay: as above
# In short: as §2
# Escherichia coli IAI1 [8] = assay: fold change of Putrescine concentration vs plate DMSO controls (fold change (ratio)); higher = more amine produced, active = hit call of the paper (significant change in both replicates, either direction)
# In short: as §2
# [9] = system: Klebsiella aerogenes DSM 30053; assay: as above
# In short: as §2
# Escherichia coli IAI1 [10] = assay: fold change of Cadaverine concentration vs plate DMSO controls (fold change (ratio)); higher = more amine produced, active = hit call of the paper (significant change in both replicates, either direction)
# In short: as §2
# [11] = system: Klebsiella aerogenes DSM 30053; assay: as above
# In short: as §2
# [12] = system: Ruminococcus gnavus DSM 108212; assay: fold change of 2-Phenylethylamine concentration vs plate DMSO controls (fold change (ratio)); higher = more amine produced, active = hit call of the paper (significant change in both replicates, either direction)
# In short: as §2
compound,measurement,setting,value
CO[C@@H]1[C@@H](OC(N)=O)[C@@H](O)[C@H](Oc2ccc3c(O)c(NC(=O)c4ccc(O)c(CC=C(C)C)c4)c(=O)oc3c2C)OC1(C)C [Novobiocin sodium salt] (20 µM),growth,[1],1.07
same,growth,Escherichia coli IAI1 [2],0.922
same,growth,[3],0.747
same,growth,[4],0.338
same,fold change of Histamine concentration,[5],0.858 (inactive)
same,fold change of Tryptamine concentration,[6],0.754 (inactive)
same,fold change of Tryptamine concentration,[7],0.176 (active)
same,fold change of Putrescine concentration,Escherichia coli IAI1 [8],1.18 (inactive)
same,fold change of Putrescine concentration,[9],0.986 (inactive)
same,fold change of Cadaverine concentration,Escherichia coli IAI1 [10],1.04 (inactive)
same,fold change of Cadaverine concentration,[11],1 (inactive)
same,fold change of 2-Phenylethylamine concentration,[12],0.208 (active)
CC1(C)S[C@@H]2[C@H](NC(=O)Cc3ccccc3)C(=O)N2[C@H]1C(=O)O [Benzylpenicillin sodium] (20 µM),growth,[1],0
same,growth,Escherichia coli IAI1 [2],1.19
same,growth,[3],1.1
same,growth,[4],0
same,fold change of Histamine concentration,[5],1.06 (inactive)
same,fold change of Tryptamine concentration,[6],0.05 (active)
same,fold change of Tryptamine concentration,[7],0.0412 (active)
same,fold change of Putrescine concentration,Escherichia coli IAI1 [8],1.09 (inactive)
same,fold change of Putrescine concentration,[9],1.04 (inactive)
same,fold change of Cadaverine concentration,Escherichia coli IAI1 [10],1.56 (active)
same,fold change of Cadaverine concentration,[11],1.03 (inactive)
same,fold change of 2-Phenylethylamine concentration,[12],0.0471 (active)
CC(C)(Sc1cc(C(C)(C)C)c(O)c(C(C)(C)C)c1)Sc1cc(C(C)(C)C)c(O)c(C(C)(C)C)c1 [Probucol] (20 µM),growth,[1],1.03
same,growth,Escherichia coli IAI1 [2],1.06
same,growth,[3],1.03
same,growth,[4],1.15
same,fold change of Histamine concentration,[5],0.921 (inactive)
same,fold change of Tryptamine concentration,[6],1.02 (inactive)
same,fold change of Tryptamine concentration,[7],1.01 (inactive)
same,fold change of Putrescine concentration,Escherichia coli IAI1 [8],1.04 (inactive)
same,fold change of Putrescine concentration,[9],0.983 (inactive)
same,fold change of Cadaverine concentration,Escherichia coli IAI1 [10],0.921 (inactive)
same,fold change of Cadaverine concentration,[11],1.01 (inactive)
same,fold change of 2-Phenylethylamine concentration,[12],1.01 (inactive)
Cc1c(-c2ccccc2)oc2c(C(=O)OCCN3CCCCC3)cccc2c1=O [Flavoxate hydrochloride] (20 µM),growth,[1],1.09
same,growth,Escherichia coli IAI1 [2],1.01
same,growth,[3],1.06
same,growth,[4],1.14
same,fold change of Histamine concentration,[5],1.01 (inactive)
same,fold change of Tryptamine concentration,[6],1.05 (inactive)
same,fold change of Tryptamine concentration,[7],1.03 (inactive)
same,fold change of Putrescine concentration,Escherichia coli IAI1 [8],1 (inactive)
same,fold change of Putrescine concentration,[9],1 (inactive)
same,fold change of Cadaverine concentration,Escherichia coli IAI1 [10],1.03 (inactive)
same,fold change of Cadaverine concentration,[11],1 (inactive)
same,fold change of 2-Phenylethylamine concentration,[12],1.02 (inactive)
CCC(=O)O[C@@H]1CC(=O)O[C@H](C)C/C=C/C=C/[C@H](O)[C@H](C)C[C@H](CC=O)[C@H](O[C@@H]2O[C@H](C)[C@@H](O[C@H]3C[C@@](C)(O)[C@@H](OC(=O)CC)[C@H](C)O3)[C@H](N(C)C)[C@H]2O)[C@H]1OC [Midecamycin] (20 µM),growth,[1],0.00179
same,growth,Escherichia coli IAI1 [2],0.905
same,growth,[3],0.965
same,growth,[4],0.164
same,fold change of Histamine concentration,[5],0.412 (active)
same,fold change of Tryptamine concentration,[6],0.0271 (active)
same,fold change of Tryptamine concentration,[7],0.143 (active)
same,fold change of Putrescine concentration,Escherichia coli IAI1 [8],0.909 (inactive)
same,fold change of Putrescine concentration,[9],1.06 (inactive)
same,fold change of Cadaverine concentration,Escherichia coli IAI1 [10],1.05 (inactive)
same,fold change of Cadaverine concentration,[11],1.05 (inactive)
same,fold change of 2-Phenylethylamine concentration,[12],0.141 (active)
CN(C)CCOC(c1ccc(Cl)cc1)c1ccccn1 (stereo not given) [Carbinoxamine maleate salt] (20 µM),growth,[1],1.2
same,growth,Escherichia coli IAI1 [2],1.01
same,growth,[3],0.985
same,growth,[4],0.88
same,fold change of Histamine concentration,[5],1.04 (inactive)
same,fold change of Tryptamine concentration,[6],0.981 (inactive)
same,fold change of Tryptamine concentration,[7],1.05 (inactive)
same,fold change of Putrescine concentration,Escherichia coli IAI1 [8],0.966 (inactive)
same,fold change of Putrescine concentration,[9],1.02 (inactive)
same,fold change of Cadaverine concentration,Escherichia coli IAI1 [10],0.974 (inactive)
same,fold change of Cadaverine concentration,[11],1 (inactive)
same,fold change of 2-Phenylethylamine concentration,[12],1.1 (inactive)
CCCc1c2oc(C(=O)O)cc(=O)c2cc2c(=O)cc(C(=O)O)n(CC)c12 [Nedocromil sodium] (20 µM),growth,[1],0.949
same,growth,Escherichia coli IAI1 [2],0.993
same,growth,[3],1
same,growth,[4],0.981
same,fold change of Histamine concentration,[5],1.06 (inactive)
same,fold change of Tryptamine concentration,[6],0.924 (inactive)
same,fold change of Tryptamine concentration,[7],0.987 (inactive)
same,fold change of Putrescine concentration,Escherichia coli IAI1 [8],0.999 (inactive)
same,fold change of Putrescine concentration,[9],1.01 (inactive)
same,fold change of Cadaverine concentration,Escherichia coli IAI1 [10],1.04 (inactive)
same,fold change of Cadaverine concentration,[11],0.984 (inactive)
same,fold change of 2-Phenylethylamine concentration,[12],1 (inactive)
COc1ccc2c3c1O[C@H]1C[C@@H](O)C=C[C@@]31CCN(C)C2 [Galanthamine hydrobromide] (20 µM),growth,[1],0.93
same,growth,Escherichia coli IAI1 [2],1.06
same,growth,[3],1.04
same,growth,[4],0.846
same,fold change of Histamine concentration,[5],1.01 (inactive)
same,fold change of Tryptamine concentration,[6],1.01 (inactive)
same,fold change of Tryptamine concentration,[7],1.01 (inactive)
same,fold change of Putrescine concentration,Escherichia coli IAI1 [8],1.03 (inactive)
same,fold change of Putrescine concentration,[9],1 (inactive)
same,fold change of Cadaverine concentration,Escherichia coli IAI1 [10],0.979 (inactive)
same,fold change of Cadaverine concentration,[11],0.999 (inactive)
same,fold change of 2-Phenylethylamine concentration,[12],1 (inactive)
N=C(N)NC(=O)Cc1c(Cl)cccc1Cl [Guanfacine hydrochloride] (20 µM),growth,[1],0.939
same,growth,Escherichia coli IAI1 [2],0.961
same,growth,[3],1.03
same,growth,[4],0.811
same,fold change of Histamine concentration,[5],0.903 (inactive)
same,fold change of Tryptamine concentration,[6],0.953 (inactive)
same,fold change of Tryptamine concentration,[7],1.01 (inactive)
same,fold change of Putrescine concentration,Escherichia coli IAI1 [8],1.02 (inactive)
same,fold change of Putrescine concentration,[9],0.99 (inactive)
same,fold change of Cadaverine concentration,Escherichia coli IAI1 [10],1.01 (inactive)
same,fold change of Cadaverine concentration,[11],1.01 (inactive)
same,fold change of 2-Phenylethylamine concentration,[12],1.02 (inactive)
O=C(O)COC(=O)Cc1ccccc1Nc1c(Cl)cccc1Cl [Aceclofenac] (20 µM),growth,[1],1.1
same,growth,Escherichia coli IAI1 [2],1.11
same,growth,[3],1.14
same,growth,[4],0.993
same,fold change of Histamine concentration,[5],0.97 (inactive)
same,fold change of Tryptamine concentration,[6],0.959 (inactive)
same,fold change of Tryptamine concentration,[7],0.984 (inactive)
same,fold change of Putrescine concentration,Escherichia coli IAI1 [8],1.08 (inactive)
same,fold change of Putrescine concentration,[9],1.01 (inactive)
same,fold change of Cadaverine concentration,Escherichia coli IAI1 [10],0.962 (inactive)
same,fold change of Cadaverine concentration,[11],1.01 (inactive)
same,fold change of 2-Phenylethylamine concentration,[12],1.05 (inactive)
